In PMC7819943, “Rice protein-binding microarrays: a tool to detect cis-acting elements near promoter regions in rice”:
Over roughly 39,000 sequences, “fluorescence intensity (a.u.)” has its median near 4,300; the highest 2% begin near 39,000. The entries come from a sample that favours the highest values as a whole.

Target: T1, OsSMF1 (Oryza sativa, UniProt Q6ZLB0 1-436)
T1 sequence: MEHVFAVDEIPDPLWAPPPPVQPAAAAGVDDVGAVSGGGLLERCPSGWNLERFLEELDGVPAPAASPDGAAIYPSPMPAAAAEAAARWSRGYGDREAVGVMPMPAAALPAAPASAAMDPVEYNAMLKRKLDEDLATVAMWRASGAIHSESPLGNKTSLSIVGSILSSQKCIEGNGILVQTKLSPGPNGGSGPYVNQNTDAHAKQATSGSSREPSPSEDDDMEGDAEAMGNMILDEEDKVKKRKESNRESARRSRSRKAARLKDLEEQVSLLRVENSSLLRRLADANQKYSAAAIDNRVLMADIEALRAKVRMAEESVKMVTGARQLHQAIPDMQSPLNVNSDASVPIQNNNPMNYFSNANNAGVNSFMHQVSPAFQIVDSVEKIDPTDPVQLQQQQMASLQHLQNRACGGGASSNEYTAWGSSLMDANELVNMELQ
Test: protein-binding microarray (RPBM); PBS, 2% BSA, 51.3 ng/ul salmon testes DNA, 50 uM zinc acetate, 200 nM TF, 25 C, 1 h; high values mean tight binding
Settings: protein: recombinant; tags: N-terminal polyhistidine and DsRed monomer fusion (pET32a); chain copies: 2; label: CyDye5-dUTP incorporated in the synthesized complementary strand; 3' TTTTT single-stranded linker to array surface; dsDNA, one strand shown
Method in brief: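 In PBS with 2% BSA, salmon testes DNA and 50 µM zinc acetate, 200 nM protein was incubated on a custom Agilent array at 25 °C for 1 h and then washed off. The array had been made double-stranded by primer extension with Cy5-dUTP and blocked with 2% BSA. The proteins were transcription factors fused N-terminally to polyhistidine and DsRed, expressed in E. coli BL21-CodonPlus and purified on Ni–NTA. The binding signal is per-feature fluorescence intensity (arbitrary units) from an Axon 4000B scanner.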

Sequence | binding signal
GTTTCTTATTTTATGAATGGTATGAGTAAGAATATGTTTGCGGAGTCACCTAGTGCAG | 3690 fluorescence intensity (a.u.)
TTATATCGTTTTAATTTCAATTAAACTTTCAATTTTAGTGCGGAGTCACCTAGTGCAG | 48400 fluorescence intensity (a.u.)
ACTAGTTTACAACCACACCAACATGTAGGCATGAACATGGCGGAGTCACCTAGTGCAG | 22900 fluorescence intensity (a.u.)
CCCACATGTCGGTCCAATTCTCCCTCCAGCCACTCCCGACCGGAGTCACCTAGTGCAG | 3220 fluorescence intensity (a.u.)
CGGAAAAGAAAGCCATGGAAGAAATGACGCAAGCAGCGGACGGAGTCACCTAGTGCAG | 4230 fluorescence intensity (a.u.)
TATATATGGCCTTTGGTCTGCATAGCTGTCCACGTCATCACGGAGTCACCTAGTGCAG | 42200 fluorescence intensity (a.u.)
GGAAGGAGACTGCTTGGTCACTAATTTAATCTGCTACTACCGGAGTCACCTAGTGCAG | 3140 fluorescence intensity (a.u.)
GTCTAGCTAGTGCAATTAGAGTAACCTATATATCACACAACGGAGTCACCTAGTGCAG | 52200 fluorescence intensity (a.u.)
TTAACGTGTACCACTACATGCATGCAGTGACGACAGTCAGCGGAGTCACCTAGTGCAG | 3150 fluorescence intensity (a.u.)
TGGGAGCGCTGGGGCTGGCCATCTCTCCTTGCCTGCTGTGCGGAGTCACCTAGTGCAG | 29400 fluorescence intensity (a.u.)
AGGTACGTAAATTTTATATATTCCATATGAGCTCTAAATACGGAGTCACCTAGTGCAG | 3580 fluorescence intensity (a.u.)
ACCATCCGAGCTGTCAAGATCCGACGTGGGTTGTGAAGGCCGGAGTCACCTAGTGCAG | 8700 fluorescence intensity (a.u.)
TAGAAAGTGCCCAATTAGTATAGGTATAGATAGATAGACTCGGAGTCACCTAGTGCAG | 51000 fluorescence intensity (a.u.)
TGGTGCGCTCGTTAAGCCAGCTCGGTTTATGTTAGATCATCGGAGTCACCTAGTGCAG | 3210 fluorescence intensity (a.u.)
TGTTCCAACCCGCTCCGTGTGCTGACGTGGCATGACATGGCGGAGTCACCTAGTGCAG | 44900 fluorescence intensity (a.u.)
TTGCTGCAAATGACGTCGACATGTGCGTGGCATACCATGGCGGAGTCACCTAGTGCAG | 15000 fluorescence intensity (a.u.)
ATGTCTTAAGCAAGTTTTGACATCCTCATTACAGTGCGGCCGGAGTCACCTAGTGCAG | 3390 fluorescence intensity (a.u.)
AGGGCTATCTGCTATCTCATCTTGTATGACAAAGATTGATCGGAGTCACCTAGTGCAG | 65500 fluorescence intensity (a.u.)
CGAGTGCCACGCGTGCGCCCACCGCCACGTCACCGATCCCCGGAGTCACCTAGTGCAG | 53800 fluorescence intensity (a.u.)
TGTTCCACTGTTGTGTGTGTGGCATTCTTGTACTGCATTTCGGAGTCACCTAGTGCAG | 3360 fluorescence intensity (a.u.)
TCGATTCATTCGTTCCTTGGGTCGTGTCAGCATGGCCCATCGGAGTCACCTAGTGCAG | 11100 fluorescence intensity (a.u.)

Sequence | binding signal
GAAATGCCAAGTGTGAGAAGATGACGCACCCAAATGCAACCGGAGTCACCTAGTGCAG | 5640 fluorescence intensity (a.u.)
CTACCAGACCCGTGGGCCGGCTCTGCCTCGCCTAATCCAGCGGAGTCACCTAGTGCAG | 47000 fluorescence intensity (a.u.)
TGACCTAATACATTCATGCTGACTAGCGTTTACGTGGCAACGGAGTCACCTAGTGCAG | 14100 fluorescence intensity (a.u.)
AATCAATCCATTAATATTTAACATGATCAGGCATTAGTCGCGGAGTCACCTAGTGCAG | 3580 fluorescence intensity (a.u.)
TGGTAAGGTTGAAAATGGCATCAAAGTGAACAGGCCCTCACGGAGTCACCTAGTGCAG | 22200 fluorescence intensity (a.u.)
TCAGAGAGCTGACAGCGTGTTCAGGCCGTTCGATTTTGGTCGGAGTCACCTAGTGCAG | 5030 fluorescence intensity (a.u.)
TTGTTGAAGCAGTTTAATGTTAATAGTATACTAACATTAACGGAGTCACCTAGTGCAG | 28600 fluorescence intensity (a.u.)
GCATATGGGGCATATATACGTACATGACTGAATCATCGTTCGGAGTCACCTAGTGCAG | 3250 fluorescence intensity (a.u.)
CGCCTCCGTGGACCCGGTCCACGGGGAGATTACACCTTCACGGAGTCACCTAGTGCAG | 57600 fluorescence intensity (a.u.)
GTCCAGCCTCCTCCTCCGCTGACCTCCTCGCGGTCTTCTCCGGAGTCACCTAGTGCAG | 4520 fluorescence intensity (a.u.)
CATCACACCCACTTGTCCGCACACAAGAAGAGACCAGCTACGGAGTCACCTAGTGCAG | 50600 fluorescence intensity (a.u.)
CCGGTCGGTACTAGTTCGGGGCGTGACACATGGTAGTTATCGGAGTCACCTAGTGCAG | 4000 fluorescence intensity (a.u.)
TTGAAACGTAACACTTGATATATGTATACATTATCCAACCCGGAGTCACCTAGTGCAG | 3150 fluorescence intensity (a.u.)
AGAGCAAGACAAGATGGTTAGTTCTCACACTTCAGATTGTCGGAGTCACCTAGTGCAG | 41400 fluorescence intensity (a.u.)
ACAACAGCTCGATCCATCCACGCGCGCGTGACGGCTCGGCCGGAGTCACCTAGTGCAG | 4690 fluorescence intensity (a.u.)
CTGTGAGTTCGTTGTCTGAGTGAGAGCTGGACGTGCTGCACGGAGTCACCTAGTGCAG | 33000 fluorescence intensity (a.u.)
ACTTTCACAAAACTATACACATATCACTTTTCAATAAATACGGAGTCACCTAGTGCAG | 19900 fluorescence intensity (a.u.)
AAGCGCGCGCCTCGCCACCTCACCCGAAGAAATTCCCCACCGGAGTCACCTAGTGCAG | 4140 fluorescence intensity (a.u.)
TATATGAAATTATTATTTGATTTCTTGATCATATAATGTACGGAGTCACCTAGTGCAG | 3440 fluorescence intensity (a.u.)
CTGCCCAACAAAGTCCAGAAACTTCACGACATTCAATTGCCGGAGTCACCTAGTGCAG | 22600 fluorescence intensity (a.u.)
ACCAGTGCGCCACTGCCAGCGCAGCACCCGCCCGGTTTAACGGAGTCACCTAGTGCAG | 3240 fluorescence intensity (a.u.)
